Drawing on PubChem BioAssay (NCATS), this text covers Potency and activity (max response) for 19 compounds.

Structures are written as SMILES. Several values for one entry are separate records, joined by “and”; a condition that tells them apart may be missing. Equal values may be shown once. Records with an inconclusive call do not appear. Activity calls are given as the source filed them. The call rests on the fitted dose curve; in most records, active means well fitted curve in the direction sought with a large enough effect; inconclusive means small, poorly fitted or top-dose-only effect, or another doubt; inactive means no such curve, though single readings can be large; an effect the other way counts as inactive or inconclusive.

Assay [1] is described as follows: Viability qHTS for spleen associated tyrosine kinase inhibitor (SYKi) naive MV4-11 cells (AID 1963823). Further: nearly all actives have a fitted effect of over 40% in size. The conditions noted are these: MV4-11 AML viability, CellTiter-Glo luminescence, 72 h; series mostly up to 45 µM. The method, boiled down:
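qHTS, SYK inhibitor-naive MV4-11; 500 cells/well; 72 hr compound exposure, 37 C; CellTiter-Glo added, 10 min RT; luminescence read.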

A short description of assay [2]: Viability qHTS for spleen associated tyrosine kinase inhibitor (SYKi) drug resistant MV4-11 cells (AID 1963824). Further: nearly all actives have a fitted effect of over 35% in size. The settings on record: SYKi-resistant MV4-11 viability, CellTiter-Glo, 72 h; series mostly up to 45 µM. The method, boiled down: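 SYK-inhibitor-resistant MV4-11 AML cells were seeded at 500 per well onto compound and cultured 72 hours (37 °C, 5% CO2). CellTiter-Glo was then added, and after 10 min at room temperature, luminescence gave viability.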
Background: Quantitative high-throughput screening tests each substance at several concentrations.

Assay [3] can be described thus: Cellular viability qHTS for adrenocortical cancer (ACC) cell line SW-13 (AID 1963989). Further: nearly all actives have a fitted effect of over 65% in size.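 On activity (max response): cells grown in serum-free medium with ITS supplement; on the % scale 0 is the no-effect control and ±100 the full control effect.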 The conditions noted are these: SW-13 ACC cells viability, CellTiter-Glo, 48 h; activity (max response): active compounds read low. Summed up: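 Compound titrations (up to 46 uM final, in DMSO) were applied to SW-13 cells for 48 h at 37C/5% CO2. Reading used CellTiter-Glo after 20 min at room temperature; fitted curves yielded IC50 and efficacy.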
Potency means the concentration at half of the fitted maximal effect.

Take `O=C(O)CCC(=O)Nc1ccc(S(=O)(=O)Nc2nccs2)cc1`: the Potency entry in assay [1] and in assay [2] was “inactive” each time. Besides, the activity (max response) in assay [3] is -7.1% (inactive).
Regarding `CCOC(=O)c1cnc2c(cnn2CC)c1NN=C(C)C`, the Potency entry in assay [1] and in assay [2] was “inactive” throughout. Further, the activity (max response) in assay [3] was 7.42% (inactive).
On to `COc1ccc2nc3n[nH]c(C)c3c(NCCOCCO)c2c1`, for which the Potency in assay [1] was 18.4 µM (active) and 9.34 µM (active); in assay [2] it was 16.4 µM (active) and 13.2 µM (active). In addition, the activity (max response) in assay [3] was 0.542% (inactive).
For `CC1=C(c2ccc(O)cc2)[C@H](c2ccc(OCCN3CCCCC3)cc2)Oc2cc(O)ccc21`, the Potency in assay [1] and in assay [2] was 8.33 µM (active) throughout. Also, the activity (max response) in assay [3] is -12% (inactive).
With `Nc1nccc2c1ncn2[C@@H]1C=C(CO)[C@@H](O)[C@H]1O`, the Potency in assay [1] is 0.166 µM (active); in assay [2] it was 0.209 µM (active); in assay [3] it was 7.94 µM (active).
On the same counts, the results for `O=C(/C=C/c1cccnc1)NCCCCC1CCN(C(=O)c2ccccc2)CC1` are 0.0053 µM (active), 0.0053 µM (active) and 0.0126 µM (active).
For `C=C1CCC2[C@](C)(CO)C(O)CC[C@]2(C)C1C/C=C1/C(=O)OCC1O` (some centres not stated), the Potency in assay [1] is 3.32 µM (active); in assay [2], 2.63 µM (active); in assay [3], 25.1 µM (active).
For `O=C(c1ccc(/C=C/c2n[nH]c3ccccc23)cc1)N1CCNCC1`, the Potency is 0.058 µM (active) in assay [1] and 0.206 µM (active) in assay [2]. Moreover, in assay [3], the activity (max response) was -10.3% (inactive).
On the same counts, the results for `Cc1c(-c2ccccc2)oc2c(C(=O)OCCN3CCCCC3)cccc2c1=O` are “inactive”, “inactive” and -7.2% (inactive).
On to `c1ccc(CC2=NCCN2)cc1`, for which the Potency result in assay [1] and in assay [2] was “inactive” in each case. In addition, in assay [3], the activity (max response) is -11.9% (inactive).
Consider `O=C1Nc2nc(-c3c(O)cccc3OCC3CC3)cc([C@@H]3CCCNC3)c2CO1`, for which the Potency is 2.91 µM (active) in assay [1]; 4.11 µM (active) and 5.25 µM (active) in assay [2]; 22.4 µM (active) in assay [3].
In the case of `OCCN1CCN(CCCN2c3ccccc3Sc3ccc(Cl)cc32)CC1`, the Potency in assay [1] was 11.9 µM (active); in assay [2], 8.41 µM (active); in assay [3], 6.51 µM (active).
As for `C[C@]12C=CC(=O)C=C1CC[C@@H]1[C@@H]2[C@@H](O)C[C@@]2(C)[C@H]1CC[C@]2(O)C(=O)CO`, the Potency entry in assay [1] and in assay [2] was “inactive” throughout. Moreover, the activity (max response) in assay [3] was -7.97% (inactive) and -0.878% (inactive).
Regarding `C[C@@H]1C[C@H]2[C@@H]3C[C@H](F)C4=CC(=O)C=C[C@]4(C)[C@@]3(F)[C@@H](O)C[C@]2(C)[C@@]1(O)C(=O)CO`, the Potency in assay [1] is 0.335 µM (active); in assay [2] it was 2.11 µM (active). Further, the activity (max response) in assay [3] is -1.7% (inactive).
For the compound `Cc1nc(NC(=O)N2CCC[C@H]2C(N)=O)sc1-c1csc(C(C)(C)C)n1`, the Potency in assay [1] and in assay [2] was 7.42 µM (active) each time. In addition, the activity (max response) in assay [3] is -23.3% (inactive).
`C#C[C@]1(O)CC[C@H]2[C@@H]3CCC4=Cc5oncc5C[C@]4(C)[C@H]3CC[C@@]21C`: the Potency in assay [1] is 15 µM (active); in assay [2], 8.41 µM (active). Moreover, in assay [3], the activity (max response) was 0.351% (inactive).
On the same counts, the results for `C[C@@H]1C(=O)OC2[C@H](O)[C@]34[C@H]5C[C@@H](C(C)(C)C)[C@]36[C@@H](OC(=O)[C@@H]6O)O[C@@]4(C(=O)O5)[C@]21O` (some centres not stated) are “inactive”, “inactive” and 5.05% (inactive).
In the case of `CCCCCCCCCCCCCC[N+](C)(C)Cc1ccccc1`, the Potency in assay [1] was 2.99 µM (active); in assay [2], 3.35 µM (active); in assay [3], 6.51 µM (active).
Taken in the same sequence, the figures for `Cc1ccc(S(=O)(=O)Nc2cc(-c3ccc(C#N)s3)ccc2C)cc1` were 0.0295 µM (active), 0.0332 µM (active) and 0.0447 µM (active).
